Measured values taken from PubChem BioAssay (NCATS).
Records with an inconclusive call do not appear. Values without a mark were called inactive. Calls of active or inactive are those of the source. Calls follow the shape of the dose curve; as a rule, active = well fitted cell-killing curve with a large enough effect; inconclusive = small, poorly fitted or top-dose-only effect; inactive = flat fitted curve, though single readings scatter.

Experiment: qHTS of pediatric cancer cell lines to identify multiple opportunities for drug repurposing: Primary screen for control Hh wild type fibroblast cells (AID 1347106); also: nearly all actives have a fitted effect of over 55% in size;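 as to activity change, negative = cytotoxic: a drop in luminescence marks cytotoxicity and a rise apparent proliferation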
Conditions: Hh wild-type fibroblast viability, CellTiter-Glo luminescence, 48 h; series mostly up to 46 µM; activity change, negative = cytotoxic: at the top concentration
Source text: Drug repurposing or repositioning has been offered as a strategy for drug development in oncology programs. This approach has special potential for childhood cancers and other rare or orphan diseases, where the expected return on new drug development has been a disincentive to pharmaceuticals.
In this project we exploit the poly-pharmacology of drugs to discover new indications via phenotypic screening of a panel of 19 well-characterized cell lines derived from solid tumors seen in children and adolescents. The goal is to identify approved drugs with previously unrecognized anticancer properties that has the potential to reveal new mechanisms and biological processes involved in carcinogenesis or drug resistance. We employed a titration-based paradigm (quantitative high-throughput screening or qHTS), where all compounds were tested at multiple concentrations for their effect on cell viability. Concentration-response curves (CRCs) were derived directly from the primary screen, and both potency and efficacy values were used to identify compounds with robust bioactivity profiles. We screened the NIH Chemical Genomics Center (NCGC) Pharmaceutical Collection (NPC) and Mechanism Interrogation Plate (MIPE) small molecule collections of approved and investigational compounds against these cell lines; and measured metabolically active cells after 48 hours of compound treatment as a proxy for cell viability.
Assay Submitter: Nathalia J. Martinez, National Center for Advancing Translational Sciences, National Institutes of Health, Rockville, MD, USA; email: natalia.martinez@nih.gov
[1] Shen, M et al. Quantitative high-throughput phenotypic screening of pediatric cancer cell lines identifies multiple opportunities for drug repurposing. Oncotarget 2017 Dec 19;9(4):4758-4772. PMID 29435139.
The cells were obtained from University of North Carolina (UNC), Pediatric Preclinical Testing Program (PPT), and Coriell Institute (CI).
qHTS cell viability assay:
Cells were assayed in growth media at a density of 500-1,000 cells/well. Five microliters of cells were dispensed into 1,536-well, white, solid-bottom, TC-treated plates (Greiner Bio One) using a multidrop dispenser and incubated at 37 degrees C, 5% CO2, under a humidified atmosphere for 5 hours. Twenty-three nanoliters of compounds and controls (neutral control DMSO or positive control bortezomib at final concentration of 2.3 µM) were subsequently transferred by Kalypsys pintool. For primary screens, the MIPE collection was tested at 11-point dilutions (final concentrations range from 0.78 nM to 46 µM) and the NPC collection at 8-point dilutions (final concentrations range from 0.59 nM to 46 µM). Compounds tested in follow-up screens were assayed at 11-point dilutions. Cells were incubated for 48 hours, followed by addition of 3 µL of CellTiter-Glo (Promega). After a 15 min incubation at room temperature, samples were analyzed for luminescence intensity using a ViewLux High-throughput CCD imager equipped with clear filters.
% is scaled to controls: 0 for no effect and ±100 for the full control effect; potency is read from the fitted curve at half-maximal effect.

| SMILES | activity change, negative = cytotoxic | Potency |
| --- | --- | --- |
| O=C(O)CCc1nc(-c2ccccc2)c(-c2ccccc2)o1 | -0.136% | – |
| c1ccc2c(-c3cnn4cc(-c5ccc(N6CCNCC6)cc5)cnc34)ccnc2c1 | – | 4.69 µM (active) |
| CN1[C@@H]2CCC[C@@H]1CC(NC(=O)c1nn(C)c3ccccc13)C2 (stereo not given in full) | 5.08% | – |
| O=C(O)c1cc(O)c2c(c1)C(=O)c1cccc(O)c1C2=O | 7.02% [at 92.7 µM] | – |
| COc1cccc(-c2cc(=O)c3ccccc3o2)c1N | -13.9% | – |
| O=C1NC(=O)C(=Cc2ccc3nccnc3c2)S1 | -17.4% [at 16.1 µM] | – |
| COc1cc(N2CCC(N3CCN(C)CC3)CC2)ccc1Nc1ncc(Cl)c(Nc2ccccc2S(=O)(=O)C(C)C)n1 | – | 29.6 µM (active) |
| NC1=N[C@@]2(c3cc(NC(=O)c4ccc(F)cn4)ccc3F)COC[C@@H]2CS1 | 12.7% | – |
| Cc1ccc(C(C)(O)c2nc3ccccc3s2)c(C)c1 (stereo not given) | -5.84% | – |
| NC(=O)c1cccc(-c2cc(Nc3ccc(OC(F)(F)F)cc3)ncn2)c1 | 19.8% | – |
| CC(C)n1cnc2c(NCCCCCCNC(=O)OC(C)(C)C)nc(NCCO)nc21 | 14.9% | – |
| O=c1cc(-c2ccccc2)oc2cc(O)c(O)c(O)c12 | -11.1% | – |
| NCCS | 1.76% | – |
| CC(C)(C)COc1ccc(-n2cc(C(=O)O)cn2)cc1C#N | 0.147% | – |
| CON=C(C(=O)N[C@@H]1C(=O)N2C(C(=O)OCOC(=O)C(C)(C)C)=C(C=Cc3scnc3C)CS[C@H]12)c1csc(N)n1 | -2.51% | – |
| CCc1ccc(OCc2ccccc2C(=O)Nc2ccc3nc(C)cc(N)c3c2)cc1 | – | 9.35 µM (active) |
| C[C@H](NC(=O)c1sccc1OCc1ccc(Cl)cc1)c1ccccc1 | 7.39% | – |
| CC(C)OC(=O)C(C)(C)Oc1ccc(C(=O)c2ccc(Cl)cc2)cc1 | – | inactive |
| CC(C)C[C@H](CC(=O)O)C(=O)N[C@@H](Cc1c[nH]c2ccccc12)C(=O)N[C@@H](C)c1ccccc1 | -6.94% | – |
| O=C1Nc2ccc(Cl)cc2C(C#CC2CC2)(C(F)(F)F)O1 (stereo not given) | 0.894% | – |

| SMILES | activity change, negative = cytotoxic | Potency |
| --- | --- | --- |
| CCCCCCCCCCCC1=C(O)C(=O)C=C(O)C1=O | -3.34% | – |
| C[C@@H]1CCN(C(=O)CC#N)C[C@H]1N(C)c1ncnc2[nH]ccc12 | 4.51% | – |
| CC[C@@H]1C=C(C)C[C@H](C)C[C@H](OC)[C@H]2O[C@@](O)(C(=O)C(=O)N3CCCC[C@@H]3C(=O)O[C@H](C(C)=C[C@@H]3CC[C@H](Cl)[C@H](OC)C3)[C@H](C)[C@@H](O)CC1=O)[C@H](C)C[C@H]2OC | -14.4% | – |
| CCn1c(C(=O)N(C2CC2)C2CC2)cc2c3c(ncn3C)c(Nc3cc(C)n(C)n3)nc21 | -5.71% | – |
| CCC(=O)O[C@]1(C(=O)CO)CC[C@H]2[C@@H]3CCC4=CC(=O)CC[C@]4(C)[C@@H]3CC[C@@]21C | -3% | – |
| O=C(O)Cc1cccc2ccccc12 | – | inactive |
| O=C(O)c1ccccc1C(=O)Nc1ccc(-c2ccccc2)cc1 | 3.82% | – |
| COc1cc(O)c2c(c1)C(=O)c1cc(C)cc(O)c1C2=O | 23.3% [at 16.1 µM] | – |
| COc1cc(NC(=O)c2ccc(-c3ccc(Cl)cc3)o2)cc(OC)c1 | – | 10.5 µM (active) |
| CC[C@]1(O)C[C@@H]2CN(CCc3c([nH]c4ccccc34)[C@@](C(=O)OC)(c3cc4c(cc3OC)N(C=O)[C@@H]3C45CCN4CC=C[C@](CC)([C@H]45)[C@@H](OC(C)=O)[C@]3(O)C(=O)OC)C2)C1 (stereo not given in full) | 7.68% | – |
| CCNc1cc(NC2CCC(O)CC2)nc(Nc2ccc3c(ccn3Cc3ccccc3)c2)n1 (stereo not given) | -10.2% | – |
| CCOC(=O)O[C@]1(C(=O)OCCl)CC[C@@H]2[C@H]3CCC4=CC(=O)C=C[C@]4(C)[C@@H]3[C@@H](O)C[C@@]21C | -3.87% | – |
| C[C@H]1[C@H](NC(=O)C(=NOC(C)(C)C(=O)O)c2csc(N)n2)C(=O)N1S(=O)(=O)O | 4.23% | – |
| CCOC1OC(=O)C[C@H]1NC(=O)[C@@H]1CCCN1C(=O)[C@@H](NC(=O)c1ccc(N)c(Cl)c1)C(C)(C)C (stereo not given in full) | -6.99% | – |
| O=C(NC1CCOCC1)c1ccc(-c2cc(-c3cn[nH]c3-c3ccccn3)ccn2)cc1 | 22.4% | – |
| N[C@@]1(C(=O)O)CS(=O)(=O)[C@H]2[C@H](C(=O)O)[C@H]21 | -18.8% | – |
| CC(C)(Cc1ccc2ccccc2c1)NC[C@@H](O)COc1cccc(Cl)c1C#N | -2.6% | – |
| CC(=O)O[C@]1(C(C)=O)CC[C@@H]2[C@@H]3C[C@H](C)C4=CC(=O)CC[C@]4(C)[C@H]3CC[C@@]21C | -15.4% | – |
| O=C(O)CCC1CCC(c2cc(F)ccc2F)(S(=O)(=O)c2ccc(Cl)cc2)CC1 (stereo not given) | -17.3% | – |
| C[C@]12CC[C@@H]3c4ccc(O)cc4C[C@@H](CCCCCCCCCS(=O)CCCC(F)(F)C(F)(F)F)[C@H]3[C@H]1CC[C@H]2O (stereo not given in full) | -1.53% | – |
